We go through eight sequences from publication PMC8384837, “Expanding the binding specificity for RNA recognition by a PUF domain”.

Assay in all cases: yeast three-hybrid, YBZ-1, SC-Leu-His + 0.5 mM 3-AT, 4 days
Holding throughout (details): tags: N-Gal4 AD-HA kept; label: inside an RPR1-promoter hybrid RNA with tandem MS2 sites; ssRNA

Assay [1] concerns the target PUM1 PUF domain R5-EYG (Homo sapiens, UniProt Q14671 828-1176, C1007E;R1008Y;Q1011G). In short, it runs like this: (§1)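 Each repeat of the Pumilio-1 PUF domain was randomized at its three base-contacting residues, and these libraries were co-expressed from a centromeric plasmid with matching RNA elements in strain YBZ-1. After four days on SC-Leu (input) or SC-Leu-His + 0.5 mM 3-AT (selection), the repeat regions were PCR-amplified and Illumina-sequenced. The interaction score compares variant frequency between input and selection as a log change, computed in log2 with a pseudocount of 1 for absent variants.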

Assay [2] deals with PUM1 PUF domain R5-RDG (Homo sapiens, UniProt Q14671 828-1176, C1007R;R1008D;Q1011G). In short, it runs like this:
as §1

Assay [3] concerns the target PUM1 PUF domain R5-RGM (Homo sapiens, UniProt Q14671 828-1176, C1007R;R1008G;Q1011M). In short, it runs like this: as §1
In assay [4] the target is PUM1 PUF domain R3-TTE (Homo sapiens, UniProt Q14671 828-1176, C935T;R936T;Q939E). In short, it runs like this: as §1
Assay [5] deals with PUM1 PUF domain R3-IWM (Homo sapiens, UniProt Q14671 828-1176, C935I;R936W;Q939M). In short, it runs like this:
as §1

Assay [6] has as its target PUM1 PUF domain R4-PWV (Homo sapiens, UniProt Q14671 828-1176, N971P;H972W;Q975V). In short, it runs like this:
as §1

Assay [7] has as its target PUM1 PUF domain R4-APG (Homo sapiens, UniProt Q14671 828-1176, N971A;H972P;Q975G). In short, it runs like this: as §1
Assay [8] has as its target PUM1 PUF domain R1-KRT (Homo sapiens, UniProt Q14671 828-1176, S863K;Q867T). In short, it runs like this:
as §1

The target of assay [9] is T1, PUM1 PUF domain R6-LWM (Homo sapiens, UniProt Q14671 828-1176, N1043L;Y1044W;Q1047M).
T1 sequence: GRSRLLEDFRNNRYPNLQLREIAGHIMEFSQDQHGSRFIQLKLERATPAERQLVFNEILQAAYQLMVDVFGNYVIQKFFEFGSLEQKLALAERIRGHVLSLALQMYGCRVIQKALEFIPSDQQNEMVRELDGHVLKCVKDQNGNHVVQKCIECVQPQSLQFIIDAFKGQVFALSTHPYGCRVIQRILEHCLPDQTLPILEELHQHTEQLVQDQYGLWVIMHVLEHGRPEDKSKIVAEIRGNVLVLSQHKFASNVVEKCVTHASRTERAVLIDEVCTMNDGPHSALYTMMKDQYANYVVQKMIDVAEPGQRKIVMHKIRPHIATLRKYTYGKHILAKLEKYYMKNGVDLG
In short, it runs like this:
as §1

For assay [10], the target named is T2, PUM1 PUF domain R6-NHW (Homo sapiens, UniProt Q14671 828-1176, Y1044H;Q1047W).
T2 sequence: T1 sequence with L216N, W217H, M220W
In short, it runs like this:
as §1

The target in assay [11] is PUM1 PUF domain R8-RHM (Homo sapiens, UniProt Q14671 828-1176, N1122R;Y1123H;Q1126M). In short, it runs like this: as §1
Assay [12] deals with PUM1 PUF domain R5-PRQ (Homo sapiens, UniProt Q14671 828-1176, C1007P). In short, it runs like this:
as §1

Assay [13] has as its target T3, PUM1 PUF domain R6-AFE (Homo sapiens, UniProt Q14671 828-1176, N1043A;Y1044F;Q1047E).
T3 sequence: T1 sequence with L216A, W217F, M220E
In short, it runs like this: as §1

Assay [14] addresses PUM1 PUF domain R1-IRR (Homo sapiens, UniProt Q14671 828-1176, S863I;Q867R). In short, it runs like this:
as §1

Assay [15] has as its target PUM1 PUF domain R2-AWD (Homo sapiens, UniProt Q14671 828-1176, N899A;Y900W;Q903D). In short, it runs like this: as §1
Assay [16] deals with PUM1 PUF domain R2-SWP (Homo sapiens, UniProt Q14671 828-1176, N899S;Y900W;Q903P). In short, it runs like this: as §1

Residue numbers refer to the chain shown, from its start.

With “GGCUAGAACUAGUGGAUCCCCCGGCGCCCGGCGGCUCGAGCCCGGGUAAGUGUGAAUAGUCUGCAUGCCGCCGGGCGCCAUGCCUGCAGGUCGACUCUAGAAAACAUG”, the binding signal in assay [1] was 4.35 log2 enrichment (interaction score); in assay [2] it was 2.49 log2 enrichment (interaction score).
As to “GGCUAGAACUAGUGGAUCCCCCGGCGCCCGGCGGCUCGAGCCCGGGUAAGUGUCAAUAGUCUGCAUGCCGCCGGGCGCCAUGCCUGCAGGUCGACUCUAGAAAACAUG”, the binding signal in assay [3] is 2.26 log2 enrichment (interaction score).
Take “GGCUAGAACUAGUGGAUCCCCCGGCGCCCGGCGGCUCGAGCCCGGGUAAGUGUAAGUAGUCUGCAUGCCGCCGGGCGCCAUGCCUGCAGGUCGACUCUAGAAAACAUG”: the figures for the binding signal in [4] and in assay [5] were 5.3 log2 enrichment (interaction score) and 4.14 log2 enrichment (interaction score), respectively.
On to “GGCUAGAACUAGUGGAUCCCCCGGCGCCCGGCGGCUCGAGCCCGGGUAAGUGUAUAUAGUCUGCAUGCCGCCGGGCGCCAUGCCUGCAGGUCGACUCUAGAAAACAUG”, for which the binding signal was 6.68 log2 enrichment (interaction score) in [6] and 4.91 log2 enrichment (interaction score) in assay [7].
Turning to “GGCUAGAACUAGUGGAUCCCCCGGCGCCCGGCGGCUCGAGCCCGGGUAAGUGUAAAUGGUCUGCAUGCCGCCGGGCGCCAUGCCUGCAGGUCGACUCUAGAAAACAUG”, in assay [8], the binding signal was 4.9 log2 enrichment (interaction score).
With “GGCUAGAACUAGUGGAUCCCCCGGCGCCCGGCGGCUCGAGCCCGGGUAAGUGUAAAUAGUCUGCAUGCCGCCGGGCGCCAUGCCUGCAGGUCGACUCUAGAAAACAUG”, the binding signal in assay [9] is 4.73 log2 enrichment (interaction score); in [10], 2.25 log2 enrichment (interaction score); in assay [6], 6 log2 enrichment (interaction score); in assay [7], 4.82 log2 enrichment (interaction score); in assay [11], 4.13 log2 enrichment (interaction score); in [12], 3.84 log2 enrichment (interaction score). For the same sequence, the binding signal in assay [13] is 1.28 log2 enrichment (interaction score).
As for “GGCUAGAACUAGUGGAUCCCCCGGCGCCCGGCGGCUCGAGCCCGGGUAAGUGUAAAUCGUCUGCAUGCCGCCGGGCGCCAUGCCUGCAGGUCGACUCUAGAAAACAUG”, the binding signal in assay [14] was 2.25 log2 enrichment (interaction score).
For “GGCUAGAACUAGUGGAUCCCCCGGCGCCCGGCGGCUCGAGCCCGGGUAAGUGUAAAAAGUCUGCAUGCCGCCGGGCGCCAUGCCUGCAGGUCGACUCUAGAAAACAUG”, the binding signal in [15] is 6.66 log2 enrichment (interaction score); in [16], 5.19 log2 enrichment (interaction score).
